Among the data in PubChem BioAssay AID1321 (The Scripps Research Institute Molecular Screening Center, 2008) are activation values, retold here.

Each structure is given as a SMILES string. The campaign covered roughly 220,000 compounds. About 2,600 (1.2%) were called active. The entries come from a sample that favours actives as a whole. A number with no mark means an inactive call.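 The calls were made as follows: active = activation above the mean of all tested compounds plus 3 SD, set per screening run (cut at about 8.8% in these data); inactive = the rest.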

The target of this assay is Wee1-like protein kinase (Homo sapiens) (UniProt P30291). The assay is described as follows: compounds stabilizing Wee1-luciferase fusion – cell-based, HeLa, Wee1K328M-luciferase, luminescence, primary screen (AID 1321).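 Also: cells exposed to compound for 20 h before luminescence read; 0% = DMSO alone and 100% = MG132 at 30 µM.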 As to conditions: HeLa Luc-Wee1K328M stability, at 5 µM, active compounds read high.
For `O=c1[nH]c(=O)n(Cc2ccccc2)c(O)c1/C=N/Nc1c(F)c(F)c(F)c(F)c1F`, the activation is -0.63%.
For the compound `O=C(N/N=C/c1c(O)n(Cc2ccccc2)c(=O)[nH]c1=O)c1ccccc1`, the activation is 16.4% (active).
For `CN(C)CC1CCCCC1=O` (stereo not given), the activation was -1.81%.
Regarding `CCCCC(=O)N/N=C/c1c(O)n(-c2ccccc2)c(=O)[nH]c1=O`, the activation is -2.55%.
`NC(=O)Nc1cccc(C(F)(F)F)c1`: the activation was 0.59%.
